Among the data in PubChem BioAssay (NCI) are growth values, retold here.

Common to all, as to assay: NCI-60 one-dose screen, 48 h (100 = growth as untreated, 0 = no growth, -100 = all killed)
Holding throughout (settings): 10 µM unless noted

Test [1] has as its system DU-145 prostate.
The subject of test [2] is K-562 leukemia.
The test system of test [3] is MALME-3M melanoma.
Test [4] relates to MDA-MB-231 breast.
Test [5] relates to RXF 393 renal.
Test [6] relates to SF-268 CNS.
Test [7] deals with SF-295 CNS.
Test [8] has as its system SF-539 CNS.
In test [9] the test system is UACC-257 melanoma.
Test [10] deals with M14 melanoma.
In test [11] the test system is HCT-15 colon.
Test [12] relates to HT29 colon.
In test [13] the test system is SNB-75 CNS.
Test [14] concerns SNB-19 CNS.
In test [15] the test system is U251 CNS.
Test [16] relates to PC-3 prostate.
The test system of test [17] is SK-MEL-5 melanoma.
The subject of test [18] is UACC-62 melanoma.
Test [19] relates to LOX IMVI melanoma.
Test [20] concerns SK-MEL-28 melanoma.

The structures appear in SMILES notation. About 83,000 compounds went through this panel and 20% of them were active in at least one assay; those are over-represented in the sample as a whole.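 96-well plates, one dose, 48 hours. Percent growth reported; active if below 10.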 A number with no mark means an inactive call. Active and inactive are the calls of the source.

With `COc1ccccc1N1CCCCC1`, the growth in test [1] is 110%; in [2], 93.5%; in test [3], 94.6%; in test [4], 99.9%; in test [5], 133%; in test [6], 108%. In addition, the growth is 98.9% in test [7]; 94.3% in test [8]; 108% in [9]; 101% in test [10]; 102% in [11]; 101% in [12]. Further, the growth is 99.4% in test [13]; 95.2% in test [14]; 108% in test [15]; 98.8% in [16]; 108% in [17]; 96.3% in test [18]. Moreover, the growth in test [19] was 100%; in test [20], 102%.
With `CCCCNC(=O)CC1=C(C)/C(=C/c2[nH]c(-c3ccc[nH]3)cc2OC)N=C1C`, the growth in [1] is 34.6%; in test [2] it was 1.68% (active); in test [3], 34%; in test [4] it was 13.5%; in test [5], 59.4%; in test [6], 27%. Also, the growth in test [7] is 14.6%; in [8], 27.8%; in test [9], 5.48% (active); in [10], -43.1% (active); in test [11], 2.62% (active); in test [12] it was 9.63% (active). In addition, the growth in test [13] was 65.3%; in [14], 67.1%; in test [15], 28.7%; in test [16], 6.07% (active); in test [17], 1.34% (active); in test [18], -28.9% (active). Besides, the growth in test [19] is -36.9% (active); in test [20], 31%.
With `CCOC(=O)C(=O)C(C(=O)OCC)c1ccccc1` (stereo not given), the growth in test [1] was 120%; in test [2] it was 86.7%; in test [3], 93.2%; in test [4], 94.1%; in [5], 113%; in test [6] it was 103%. Further, the growth in test [7] is 139%; in test [8] it was 118%; in test [9] it was 123%; in test [10], 100%; in [11] it was 108%; in [12] it was 116%. The growth is 107% in test [13]; 103% in [14]; 112% in test [15]; 101% in test [16]; 106% in test [17]; 109% in test [18]. Further, the growth is 106% in [19] and 109% in test [20].
With `COc1ccc2c(c1)CC[C@H](O)/C2=C/c1cc(OC)c(OC)c(OC)c1`, the growth is 0.0757% (active) in [1]; 8.97% (active) in test [2]; 64% in [3]; 14.5% in test [4]; 15.5% in test [5]; 27.1% in test [6]. In addition, the growth is 8.44% (active) in test [7]; -5.68% (active) in test [8]; 47.3% in [9]; 6.27% (active) in test [10]; 13.9% in test [11]; 0.825% (active) in test [12]. The growth in [13] was 19.1%; in test [14] it was 38.3%; in [15], 13.3%; in test [16], 17.8%; in [17] it was -40% (active); in [18] it was 31.8%. Moreover, the growth in test [19] is 18.2%; in test [20], 61.5%.
Take `COc1ccc(/C=C/C(=O)c2ccc(Nc3ccnc4cc(Cl)ccc34)cc2)cc1`: the growth in [1] is 103%; in [2], 45%; in [3], 142%; in [4], 80.7%; in test [5], 13.5%; in [6] it was 100%. Further, the growth in [7] was 77.4%; in [8], 86.8%; in test [9], 102%; in [10], 87.8%; in [11], 77.7%; in [12], 45%. The growth in test [13] was 102%; in [14], 87.1%; in [15] it was 84.9%; in test [16] it was 75%; in test [17] it was 67.8%; in test [18], 92.3%. For the same compound, the growth in test [19] is 89.8%; in test [20], 118%.
On to `CC1CCN(S(=O)(=O)c2ccc(S(=O)(=O)N3CCCC(c4nc5c(nnn5Cc5cccc(Cl)c5)c(=O)[nH]4)C3)cc2)CC1` (stereo not given), for which the growth in test [1] was 59.8%; in test [2], 20.1%; in [3], 46.7%; in test [4], 73%; in test [5] it was 15.8%; in test [6] it was 51.9%. Further, the growth in test [7] is 63.6%; in test [8], 49.7%; in [9] it was 54.2%; in [10] it was 16.9%; in test [11] it was 36.1%; in test [12], 17.1%. Also, the growth was 21.6% in test [13]; 67.6% in test [14]; 45.1% in test [15]; 47% in test [16]; 24.1% in [17]; 40.2% in [18]. Also, the growth in [19] was 42.4%; in test [20], 62%.
In the case of `C[C@@H](CO)[C@@H]1CCC=C2CC[C@]3(C)[C@H](CC[C@@H]4[C@@]5(C)CCCNC(C)(C)[C@@H]5CC[C@]43C)[C@H]21`, the growth in test [1] was 62.4%; in test [2], -19.9% (active); in test [3], 46.6%; in test [4], 59.9%; in test [5] it was 68%; in test [6], 82.2%. In addition, the growth in [7] was 93.7%; in [8], 57.8%; in [9], 30.4%; in test [10], 30.9%; in test [11] it was -5.42% (active); in test [12], 1.93% (active). Further, the growth in [13] was 92.3%; in [14], 88.4%; in test [15] it was 18.8%; in [16], 47.1%; in [17], 72.2%; in test [18], 80.3%. Moreover, the growth was -52.2% (active) in test [19] and 70.5% in test [20].
